Shown are actives, neighbours in structure and some others; about 2.3% of the full set was active somewhere.
TMEM16A act = TMEM16A chloride channel activators or potentiators, primary screen, cell-based, HTS; Anoctamin-1 (Mus musculus), Q8BHY3; HEK293 TMEM16A/YFP-H148Q/I152L, iodide quench fluorescence; stronger effect = lower value; B-score at 10 µM; 340,000 compounds, 0.3% hits;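 active means fluorescence-ratio B-score plate-corrected deviation score at least 3 library SD below zero, with starting fluorescence score within 5 deviations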;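 further: channel opened by trigger with iodide after compound preincubation; score built on the fluorescence ratio of max minus min over baseline; more negative score means more quench and so TMEM16A activation or potentiation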
TMEM16A inh = TMEM16A chloride channel inhibitors, primary screen, cell-based, HTS; HEK293 TMEM16A/YFP iodide influx fluorescence, ionomycin; normalized B-score (activity score, 25-100; higher = stronger inhibition) at 10 µM; 310,000 compounds, 1.2% hits;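 active means ratio plate-corrected score three or more library SD toward inhibition, starting fluorescence score within five deviations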;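 further: score derived from kinetic fluorescence span divided by baseline fluorescence per well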
CHT inh = inhibitors of human choline transporter CHT. CHT-expressing cells, membrane potential dye, choline response; stronger effect = lower value. 310,000 compounds, 0.86% hits. B-score at 10 µM. High affinity choline transporter 1 (Homo sapiens), Q9GZV3;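 active means B-score over 3 SD under the library average, and starting fluorescence ratio not unusually high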;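 further: choline stimulus applied at its EC90 after an EC20 pre-addition; B-score computed on integrated fluorescence ratio after choline addition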
Target sequence (Q9GZV3 whole entry, looked up): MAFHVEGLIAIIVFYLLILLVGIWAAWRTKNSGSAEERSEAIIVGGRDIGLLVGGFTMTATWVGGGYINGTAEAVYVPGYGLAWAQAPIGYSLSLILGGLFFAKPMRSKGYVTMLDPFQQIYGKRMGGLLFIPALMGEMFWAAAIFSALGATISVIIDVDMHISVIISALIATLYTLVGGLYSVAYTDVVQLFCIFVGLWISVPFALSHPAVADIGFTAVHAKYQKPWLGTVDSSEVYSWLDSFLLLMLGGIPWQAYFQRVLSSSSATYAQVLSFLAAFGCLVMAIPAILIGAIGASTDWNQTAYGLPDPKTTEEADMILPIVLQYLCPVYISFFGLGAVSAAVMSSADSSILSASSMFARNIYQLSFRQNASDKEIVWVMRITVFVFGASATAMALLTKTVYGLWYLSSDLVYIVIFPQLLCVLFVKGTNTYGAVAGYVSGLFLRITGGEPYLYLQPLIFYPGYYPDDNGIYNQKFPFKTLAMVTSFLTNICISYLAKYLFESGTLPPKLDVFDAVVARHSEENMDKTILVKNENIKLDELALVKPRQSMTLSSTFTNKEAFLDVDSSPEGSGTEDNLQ
CHT PAM = CHT positive allosteric modulators, primary screen, cell-based, membrane potential dye, choline EC20 | High affinity choline transporter 1 (Homo sapiens), Q9GZV3 | CHT-expressing cells; stronger effect = higher value; LV-AA mutant CHT in HEK293 cells | B-score at 10 µM | 310,000 compounds, 0.49% hits;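 active means initial fluorescence not abnormally high and integrated response B-score, plate-corrected, over 3 SD above library mean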
Of the large screens only hits and unclear results are named; the others gave an inactive call.

Cc1[nH]c2ccccc2c1C(O)CN1CCN(c2cccc(C(F)(F)F)c2)CC1 (centres undefined)	CHT inh -8.7
COC(=O)C1CCN(S(=O)(=O)CCNC(=O)c2ccc(F)cc2)CC1	none
c1cc2c(cc1-c1csc(NNC3=NCCCCC3)n1)OCCO2	none (no result: TMEM16A act)
CSCCC(NC(=O)c1ccco1)C(=O)N1CCN(C(c2ccccc2)c2ccccc2)CC1 (centres undefined)	none (no result: TMEM16A inh, CHT inh, CHT PAM)
COc1ccc(N2CCN(C(=O)C(Cc3ccccc3)n3cccc3)CC2)cc1 (centres undefined)	TMEM16A act -15
CN(CC(=O)Nc1nc2ccccc2s1)S(=O)(=O)c1ccc(Br)cc1	TMEM16A inh 25
O=C1/C(=C/c2ccc(Br)cc2)Oc2cc(O)ccc21	TMEM16A inh 100
COc1cc(/C=C/c2nc3ccccc3s2)cc(OC)c1O	TMEM16A act -6.9
O=C1CC(c2ccccc2)CC(O)=C1C=NCCN1CCN(Cc2ccccc2)CC1 (centres undefined)	none
CCn1c(CC(=O)Nc2ccc(F)cc2)nnc1SCC(=O)Nc1nnc(C)s1	none
Cc1nc(SCC(=O)Nc2ccc(CN3CCCC3)cc2)c2c(C)c(C)sc2n1	none (no result: TMEM16A inh, CHT inh, CHT PAM)
COc1ccc(Nc2nc3nonc3nc2N2CCCCC2)cc1	none
O=C(CCC(=O)NNC(=O)COc1ccc(Br)cc1Br)NCc1ccccc1	none
CCCNc1nc2c(c(=O)[nH]c(=O)n2C)n1Cc1cccc(Br)c1	TMEM16A act -5.8
O=C(Cc1cccs1)Nn1c(Cc2cccs2)nc2ccccc2c1=O	CHT inh -6.7
Cc1ccc(NC(=O)CSC(C)C(=O)NCCc2ccccn2)cc1 (centres undefined)	none
O=C(NCC(c1ccco1)N1CCc2ccccc21)c1ccc([N+](=O)[O-])cc1 (centres undefined)	none
Cc1ccccc1C(=O)Nc1nc(=S)ss1	TMEM16A inh 100
Clc1ccc(-c2ccnc(Oc3cc(Cl)ccc3Cl)n2)cc1	TMEM16A inh 25
CCc1cccc(NC(=S)N2CCC(c3ccccc3)C2)c1 (centres undefined)	TMEM16A act -5.67
O=C1C(NS(=O)(=O)c2cccs2)=C(N2CCN(Cc3ccccc3)CC2)C(=O)c2ccccc21	CHT inh -5.47
Cc1cc(C(=O)OCC(=O)NCc2ccco2)c(C)n1-c1ccc(F)cc1	CHT inh -6.3
CC[n+]1c(/C=C/c2ccc(OC)c(OC)c2)ccc2ccccc21	none
O=C1c2ccccc2[C@@H]2C[C@H]3O[C@H]3CCN12	none (no result: TMEM16A inh, CHT inh, CHT PAM)
Nc1ccc2c(C(F)(F)F)cc(C(F)(F)F)nc2n1	none
O=C(COc1cccc(Cl)c1)N/N=C\c1cc2ccccc2nc1Cl	none
CCS(=O)(=O)c1ncc(Cl)c(C(=O)Nc2ccc(S(=O)(=O)N3CCCC(C)C3)cc2)n1 (centres undefined)	none
COc1ccc(S(=O)(=O)N2CCC(C(=O)NCC3CC3)CC2)cc1	none
Cc1ccc(C(=O)Nc2ccc(Br)c(C(F)(F)F)c2)cc1	TMEM16A inh 100
CC(C)(C)N(Cc1ccccc1)C(=O)COC(=O)C1CCN(c2ccc(C(F)(F)F)cn2)CC1	TMEM16A act -44 (no result: TMEM16A inh, CHT inh, CHT PAM)
CCC(=O)Oc1ccc(C(CC)C(CC)c2ccc(OC(=O)CC)cc2)cc1 (centres undefined)	TMEM16A inh 100
CCn1cc(C(=O)OCC(=O)N(C)Cc2ccccc2)c(=O)c2ccc(C)nc21	none
COc1ccc(C2NC(c3ccc(OC)cc3OC)C(C)C(=O)C2C)c(OC)c1 (centres undefined)	TMEM16A act -5.9
N#C/C(=C(/O)c1ccc(F)cc1)c1nc2ccccc2s1	TMEM16A inh 25
CC1O[C@@H](O[C@H](C)CC[C@@H](C)O[C@H]2OC(C)[C@@H](O)C[C@H]2O)C(O)C[C@H]1O (some centres undefined)	none
CCc1cc(/C(Cc2ccc3ccccc3n2)=N\O)c(O)cc1O	TMEM16A inh 100
COCC(=O)N(C)c1nnc(-c2ccccn2)s1	none
Cc1cccc(NC(=S)Nc2ccc(N3CCOCC3)cc2)c1C	none
COc1ccc(S(=O)(=O)N2CCCCC2)cc1NC(=O)CNc1ccccc1C(C)=O	none (no result: TMEM16A inh, CHT inh, CHT PAM)
COC(=O)c1ccc(COC(=O)c2[nH]c(C)c(C(C)=O)c2C)o1	TMEM16A inh 100
COc1ccc(S(=O)(=O)N(Cc2cccs2)C2CCCC2)cc1	TMEM16A inh 100
CCC(/C=N/NC(=O)C(N)=O)CC	TMEM16A act -5.3
COc1ccc(CCNc2ncnc3c2oc2ccccc23)cc1OC	TMEM16A inh 100
C=C1C(=O)c2sccc2C(c2ccc(OC)c(OC)c2)C1COC(C)=O (centres undefined)	TMEM16A act -4.8 (no result: TMEM16A inh, CHT inh, CHT PAM)
CC1CCN(c2ccccc2NC(=O)c2ccc(C#N)cc2F)CC1	none
O=C(COc1ncnc2ccccc12)NCCc1ccc(F)cc1	none
O=c1cc(CN2CCCc3ccccc32)nc2sccn12	TMEM16A act -10.6
CC1CCCN(C(=S)NCCc2ccccc2)C1 (centres undefined)	none
CC(C(=O)Nc1ccc(S(=O)(=O)N2CCOCC2)cc1)N(c1ccccc1)S(C)(=O)=O (centres undefined)	TMEM16A act -10
Cc1ccc(NC(=O)CN2CCC(NC(=O)c3ccccc3F)CC2)cc1C	none
O=C(CSc1cccc[n+]1[O-])NC1CCCCC1	none (no result: TMEM16A inh, CHT inh, CHT PAM)
Cc1ccccc1C(=O)N1CCc2cc(-c3csc(NC(=O)CN4CCCC4)n3)ccc21	TMEM16A inh 25
CCCCNC(=O)/C=C/c1ccc(OC)c(Br)c1	none
CC(=O)c1sc(Nc2nc3ccc(F)cc3s2)nc1C	TMEM16A inh 25
Cc1ccc(S(=O)(=O)N2CCN(C(=O)CCCN3C(=O)NC4(CCCC4)C3=O)CC2)cc1C	none (no result: TMEM16A inh, CHT inh, CHT PAM)
COC(=O)c1scc(C)c1NC(=O)Nc1ccccc1	TMEM16A inh 25
COc1ccc(S(=O)(=O)Nc2ccc3c(c2)n(C)c(=O)n3C)cc1F	none
CC(C)[C@H](NC(=O)N1CCn2c1nc1ccccc12)C(=O)N[C@@H](Cc1ccccc1)C(=O)O	none
O=[N+]([O-])c1cc(S(=O)(=O)N2CCCCCC2)ccc1F	TMEM16A act -6.59
Cc1cccc(C)c1-n1cccc1/C=C1\SC(=S)N(c2cccc(C(=O)O)c2)C1=O	TMEM16A inh 100
COc1ccc(/C=C2/SC(=S)N(NS(=O)(=O)c3ccc(C)cc3)C2=O)cc1	CHT inh -5.6
CC(C)(C)C(=O)NC(=S)NNC(=O)c1ccc(-c2ccccc2)cc1	TMEM16A act -10.3, TMEM16A inh 100
